This note sets out measurements from PubChem BioAssay (NCI).

About 83,000 compounds went through this panel and 20% of them were active in at least one assay; those are over-represented in the sample as a whole.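 Single-dose data. Exposure time 48 hours. Values below 10 considered active.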 Calls of active or inactive are those of the source.

The first assay relates to OVCAR-8 ovarian. The assay is described as follows: NCI-60 one-dose screen, 48 h (100 = growth as untreated, 0 = no growth, -100 = all killed). The note with it: 10 µM unless noted.
As to `Cc1ccc(C)c2c1SC1=NNC(Oc3ccc(Cl)cc3)=C(C#N)C(=N)N12`, the growth is 108% (inactive). On the same count and under the same terms, next, `CCOC(=O)C(Cc1ccccc1)n1c(O)c(/C=N/c2ncc(Cc3ccc(Cl)cc3Cl)s2)sc1=S` (configuration not stated): 2.66% (active); `COc1ccc(-c2cnc(-c3ccncc3-c3cccc(OC)c3)o2)cc1`: 26% (inactive); `Cc1ccc(OC2=C(C#N)C(=N)N3C(=NN2)Sc2c(C)ccc(C)c23)cc1`: 104% (inactive). Consider `O=C(Nc1ccncc1)C(=O)c1cn(S(=O)(=O)c2cccc(Cl)c2F)c2ccccc12`, for which the growth is 82.1% (inactive).

On to `CN1C(=O)NC(Cc2c[nH]c3c(Cl)cccc23)C1=O` (configuration not stated), for which the growth was 112% (inactive). On the same count and under the same terms, under `COc1ccc(C(=O)OC2C(OC3C(O)COC(O[C@H]4C[C@H]5[C@@H]6CC=C7C[C@@H](O)CC[C@]7(C)[C@H]6CC[C@]5(C)[C@H]4[C@H](C)C(=O)CCC(C)C)C3OC(C)=O)OCC(O)C2O)cc1` (some centres not stated) stands 19.3% (inactive); under `C[C@@H]1N=C(c2ccc3ccccc3c2)Nc2nc3ccccn3c2C1=O`, 54.4% (inactive); under `O=[N+]([O-])c1ccc(N=Nc2c(NNc3ccc([N+](=O)[O-])cn3)cc(S(=O)(=O)O)c3ccccc23)nc1`, 67.5% (inactive). Same read-out and setting: next, `CS(=O)(=O)c1ccc(C(=O)N/N=C/c2ccccc2Cl)cc1`: 97.1% (inactive); `CC1=C(O)C(=O)CC1`: 101% (inactive). Still for that read-out and setting: under `O=C(N/N=C/c1ccc([N+](=O)[O-])cc1)c1ccccc1Nc1ccnc(C(F)(F)F)c1` stands 86.8% (inactive); under `Cc1ccc(C(CN(C)C)C(=O)c2ccccc2)cc1` (configuration not stated), 14.5% (inactive); under `CN1CCC2(CC1)N=C(SCC(=O)Nc1cnc3ccccc3c1)C(c1ccc(Br)cc1)=N2`, 19.9% (inactive). Take `Nc1c(C(=O)C[C@@H](N)CO)ccc2c1C(=O)CCO2`: the growth is 35.8% (inactive). Same read-out and setting: under `Cc1ccncc1NC=O` stands 104% (inactive); under `Cc1c2c(cc3c1[nH]c1ccccc13)C=NCC2`, 94.1% (inactive); under `O=S1(=O)NCCCN1CCNc1nccc(-c2c(-c3cccc(O)c3)nc3sccn23)n1`, 83% (inactive).

For the compound `CCc1c(C)c2ccc(O)c(-c3cc(-c4ccccc4)c(C#N)c(=O)[nH]3)c2oc1=O`, the growth was 100% (inactive). Still for that read-out and setting: next, `COc1ccc2nc3cc(Cl)ccc3c(NC(=O)CSc3ccc(Cl)cc3)c2c1`: -63.8% (active); `C=CC(=O)N1CN(C(=O)C=C)CN(C(=O)C=C)C1`: 62.4% (inactive). Consider `CCCC(CCC)(C(N)=O)C(=O)O`, for which the growth was 102% (inactive). Same read-out and setting: next, `C=CCCCCOc1cccc(/C=C2\N=C3SCCCN3C2=O)c1`: 101% (inactive).

Another assay relates to OVCAR-5 ovarian. Described as above. The note with it: 10 µM unless noted.
For `COc1ccc(NC(=O)c2sc3c(=O)[nH]c(C(F)(F)F)nc3c2C)cc1`, the growth is 116% (inactive). Still for that read-out and setting: next, `O=C(Nc1cccc(Cl)c1)Nc1ccccc1Cl`: 115% (inactive); `NC(=O)N/N=C\c1ccc([N+](=O)[O-])o1`: 103% (inactive); `CCN(CC)Cc1cc(Nc2ccnc3ccc(OC)cc23)ccc1O`: 55% (inactive). Still for that read-out and setting: next, `CC(C)(C)c1nn(-c2ccccc2)c2c1C(=O)CSC(c1ccc3c(c1)OCO3)N2` (configuration not stated): 95.7% (inactive). Still for that read-out and setting: under `CN(C)N1C(=O)c2c(Cl)c(Cl)c(Cl)c(Cl)c2C1=O` stands 115% (inactive); under `O=c1c2cc(Cl)ccc2oc2ccc(OCCCCCN3CCCCC3)cc12`, 75.4% (inactive).

Regarding `C=CCOc1ccc2c(C)cc(=O)oc2c1`, the growth is 113% (inactive).

With `O=C(CSc1nc2c(n1Nc1ccccc1)-c1ccccc1SC2)Nc1nccs1`, the growth was 103% (inactive). As for `CCNC(=O)c1ccc2c(c1)nc(-c1ccc(Cl)cc1)n2-c1cc(C(C)(C)C)[nH]n1`, the growth is 63.9% (inactive). Still for that read-out and setting: under `CC(C)CC1NC(=O)C(CC(C)C)N(CO)C1=O` (configuration not stated) stands 106% (inactive); under `CCn1c(=O)c(C(=O)NCCCO)c(O)c2ccccc21`, 116% (inactive); under `COc1cc(NCC(O)CN(CC(C)C)CC(C)C)c2ncccc2c1` (configuration not stated), 101% (inactive). For the compound `CC(=O)Nc1ccc(/C=N/N2CCCCCC2)cc1`, the growth is 96.7% (inactive). The same measure, in the same setting: next, `O=c1oc2ccccc2cc1-c1cc(-c2ccc(-c3cc(-c4cc5ccccc5oc4=O)nc(-c4cc5ccccc5oc4=O)c3)cc2)cc(-c2cc3ccccc3oc2=O)n1`: 119% (inactive); `CCN(CC)c1ccc(/C=N/N=C(N)N)cc1`: 79.8% (inactive); `Cc1ccc(C)c2c1SC1=NNC(Oc3ccc(Cl)cc3)=C(C#N)C(=N)N12`: 111% (inactive). On the same count and under the same terms, under `CCOC(=O)C(Cc1ccccc1)n1c(O)c(/C=N/c2ncc(Cc3ccc(Cl)cc3Cl)s2)sc1=S` (configuration not stated) stands 38.9% (inactive); under `COc1ccc(-c2cnc(-c3ccncc3-c3cccc(OC)c3)o2)cc1`, 57.4% (inactive).

As to `Cc1ccc(OC2=C(C#N)C(=N)N3C(=NN2)Sc2c(C)ccc(C)c23)cc1`, the growth is 128% (inactive). On the same count and under the same terms, next, `O=C(Nc1ccncc1)C(=O)c1cn(S(=O)(=O)c2cccc(Cl)c2F)c2ccccc12`: 101% (inactive); `CN1C(=O)NC(Cc2c[nH]c3c(Cl)cccc23)C1=O` (configuration not stated): 102% (inactive); `COc1ccc(C(=O)OC2C(OC3C(O)COC(O[C@H]4C[C@H]5[C@@H]6CC=C7C[C@@H](O)CC[C@]7(C)[C@H]6CC[C@]5(C)[C@H]4[C@H](C)C(=O)CCC(C)C)C3OC(C)=O)OCC(O)C2O)cc1` (some centres not stated): 21.6% (inactive).

On to `C[C@@H]1N=C(c2ccc3ccccc3c2)Nc2nc3ccccn3c2C1=O`, for which the growth is 90.6% (inactive).

As to `O=[N+]([O-])c1ccc(N=Nc2c(NNc3ccc([N+](=O)[O-])cn3)cc(S(=O)(=O)O)c3ccccc23)nc1`, the growth was 91.4% (inactive).

As for `CS(=O)(=O)c1ccc(C(=O)N/N=C/c2ccccc2Cl)cc1`, the growth was 109% (inactive). For the compound `CC1=C(O)C(=O)CC1`, the growth is 112% (inactive).

For the compound `O=C(N/N=C/c1ccc([N+](=O)[O-])cc1)c1ccccc1Nc1ccnc(C(F)(F)F)c1`, the growth was 75.7% (inactive). Take `Cc1ccc(C(CN(C)C)C(=O)c2ccccc2)cc1` (configuration not stated): the growth was 65.9% (inactive). For the compound `CN1CCC2(CC1)N=C(SCC(=O)Nc1cnc3ccccc3c1)C(c1ccc(Br)cc1)=N2`, the growth is 67.7% (inactive). In the case of `Nc1c(C(=O)C[C@@H](N)CO)ccc2c1C(=O)CCO2`, the growth was 72.8% (inactive). Regarding `Cc1ccncc1NC=O`, the growth was 110% (inactive). In the case of `Cc1c2c(cc3c1[nH]c1ccccc13)C=NCC2`, the growth was 98.3% (inactive). On the same count and under the same terms, under `O=S1(=O)NCCCN1CCNc1nccc(-c2c(-c3cccc(O)c3)nc3sccn23)n1` stands 108% (inactive). The same measure, in the same setting: under `CCc1c(C)c2ccc(O)c(-c3cc(-c4ccccc4)c(C#N)c(=O)[nH]3)c2oc1=O` stands 95.1% (inactive); under `COc1ccc2nc3cc(Cl)ccc3c(NC(=O)CSc3ccc(Cl)cc3)c2c1`, -87.2% (active); under `C=CC(=O)N1CN(C(=O)C=C)CN(C(=O)C=C)C1`, 109% (inactive). As for `CCCC(CCC)(C(N)=O)C(=O)O`, the growth was 99.6% (inactive). For the compound `C=CCCCCOc1cccc(/C=C2\N=C3SCCCN3C2=O)c1`, the growth was 106% (inactive).
